Assay results from PubChem BioAssay (NCI).
This is part of a sample that, as a whole, favours compounds with a hit. Of some 83,000 tested, about 20% had one in any assay.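 Testing used 96-well plates and a 48-hour single-concentration exposure. Example: -40 means 40% of the starting cells died.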 The source made the active and inactive calls. How the source made its calls: active means growth percent below 10; inactive means the rest.

Columns and labels:
Experiment in all cases: NCI-60 one-dose screen, 48 h (100 = growth as untreated, 0 = no growth, -100 = all killed)
Details in all cases: 10 µM unless noted
NCI-H23 lung = tested on: NCI-H23 lung
NCI-H226 lung = tested on: NCI-H226 lung
NCI-H322M lung = tested on: NCI-H322M lung
HOP-62 NSCLC = tested on: HOP-62 NSCLC
NCI-H460 lung = tested on: NCI-H460 lung
HOP-92 NSCLC = tested on: HOP-92 NSCLC
NCI-H522 lung = tested on: NCI-H522 lung
A549/ATCC NSCLC = tested on: A549/ATCC NSCLC
786-0 renal = tested on: 786-0 renal
COLO 205 colon = tested on: COLO 205 colon
DU-145 prostate = tested on: DU-145 prostate
K-562 leukemia = tested on: K-562 leukemia
MALME-3M melanoma = tested on: MALME-3M melanoma
MDA-MB-231 breast = tested on: MDA-MB-231 breast
RXF 393 renal = tested on: RXF 393 renal
SF-268 CNS = tested on: SF-268 CNS
SF-295 CNS = tested on: SF-295 CNS
SF-539 CNS = tested on: SF-539 CNS
UACC-257 melanoma = tested on: UACC-257 melanoma
M14 melanoma = tested on: M14 melanoma

Measured: growth

c1ccc(-c2cc3cc4ccccc4cn3c2)cc1
inactive: NCI-H23 lung 89.3% | NCI-H226 lung 73.1% | NCI-H322M lung 99.6% | HOP-62 NSCLC 78.7% | NCI-H460 lung 88.3% | HOP-92 NSCLC 76.5% | NCI-H522 lung 79.4% | A549/ATCC NSCLC 89.9% | 786-0 renal 102% | COLO 205 colon 95.1% | DU-145 prostate 101% | K-562 leukemia 64.3% | MALME-3M melanoma 91.3% | MDA-MB-231 breast 81.6% | RXF 393 renal 104% | SF-268 CNS 95.7% | SF-295 CNS 84.8% | SF-539 CNS 104% | UACC-257 melanoma 91.6% | M14 melanoma 94.7%

Oc1ccc2ccccc2c1N=Nc1nccs1
inactive: NCI-H23 lung 40% | NCI-H322M lung 15.7% | HOP-62 NSCLC 20.2% | NCI-H460 lung 10.2% | HOP-92 NSCLC 46.9% | NCI-H522 lung 178% | A549/ATCC NSCLC 43.6% | COLO 205 colon 21.4% | DU-145 prostate 20.5% | K-562 leukemia 10.4% | MALME-3M melanoma 29.2% | MDA-MB-231 breast 28.8% | RXF 393 renal 47.3% | SF-295 CNS 31.4% | SF-539 CNS 15.2% | UACC-257 melanoma 66%
active: NCI-H226 lung -0.189% | 786-0 renal -40.2% | SF-268 CNS 1.32%

O=C(NOC(=O)c1ccccc1)c1ccccc1
inactive: NCI-H23 lung 107% | NCI-H226 lung 106% | NCI-H322M lung 119% | HOP-62 NSCLC 105% | NCI-H460 lung 97.9% | HOP-92 NSCLC 101% | NCI-H522 lung 98% | A549/ATCC NSCLC 120% | 786-0 renal 93.9% | COLO 205 colon 117% | DU-145 prostate 112% | K-562 leukemia 40.8% | MALME-3M melanoma 109% | MDA-MB-231 breast 111% | RXF 393 renal 110% | SF-268 CNS 101% | SF-295 CNS 112% | SF-539 CNS 102% | UACC-257 melanoma 124% | M14 melanoma 104%

CN1CCC(CN2c3ccccc3Sc3ccccc32)C1 (centres undefined)
inactive: NCI-H23 lung 88.9% | NCI-H226 lung 111% | NCI-H322M lung 86.3% | HOP-62 NSCLC 91.5% | NCI-H460 lung 101% | NCI-H522 lung 86.2% | A549/ATCC NSCLC 90.7% | 786-0 renal 69% | COLO 205 colon 84.6% | DU-145 prostate 92.4% | K-562 leukemia 38% | MALME-3M melanoma 79.8% | MDA-MB-231 breast 59.5% | RXF 393 renal 91.4% | SF-268 CNS 89.2% | SF-295 CNS 95.7% | SF-539 CNS 86.3% | UACC-257 melanoma 88.6% | M14 melanoma 73.6%
active: HOP-92 NSCLC -0.214%

CN=C(N)N/N=C(\c1ccccc1)c1ccc(Br)cc1
inactive: NCI-H23 lung 21% | NCI-H226 lung 15.6% | HOP-92 NSCLC 32.2% | 786-0 renal 13.4% | MALME-3M melanoma 25.9% | SF-268 CNS 11.9% | UACC-257 melanoma 47.2%
active: NCI-H322M lung 0.506% | HOP-62 NSCLC 8.02% | NCI-H460 lung 6.18% | NCI-H522 lung -29.9% | A549/ATCC NSCLC 9.47% | COLO 205 colon -55.6% | DU-145 prostate -9.2% | K-562 leukemia -6.02% | MDA-MB-231 breast -9.39% | RXF 393 renal -0.626% | SF-295 CNS -46% | SF-539 CNS -19.2% | M14 melanoma -13.1%

O=C(Nc1ccc(Cl)c(Cl)c1)OCc1ccco1
active: NCI-H522 lung 5.5%
inactive: NCI-H23 lung 58.5% | NCI-H226 lung 63.9% | NCI-H322M lung 56.6% | HOP-62 NSCLC 49.3% | NCI-H460 lung 26.4% | HOP-92 NSCLC 58.9% | A549/ATCC NSCLC 34.9% | 786-0 renal 57.5% | COLO 205 colon 64.8% | DU-145 prostate 54.8% | K-562 leukemia 15.8% | MALME-3M melanoma 68.6% | MDA-MB-231 breast 52.2% | RXF 393 renal 56% | SF-268 CNS 47.8% | SF-295 CNS 31.6% | SF-539 CNS 41.8% | UACC-257 melanoma 62.6% | M14 melanoma 44.9%

CCC(C)(O)Cc1ccc(Cl)cc1 (centres undefined)
inactive: NCI-H23 lung 109% | NCI-H226 lung 97.5% | NCI-H322M lung 100% | HOP-62 NSCLC 97.1% | NCI-H460 lung 104% | HOP-92 NSCLC 102% | NCI-H522 lung 99.5% | A549/ATCC NSCLC 104% | 786-0 renal 100% | COLO 205 colon 108% | DU-145 prostate 114% | K-562 leukemia 99.3% | MALME-3M melanoma 110% | MDA-MB-231 breast 95.7% | RXF 393 renal 101% | SF-268 CNS 106% | SF-295 CNS 94.6% | SF-539 CNS 104% | UACC-257 melanoma 108% | M14 melanoma 101%
